Screening data deposited in PubChem BioAssay by National Center for Advancing Translational Sciences (NCATS).
An excerpt weighted towards active compounds, which were near 3.1% of everything screened.
IL2 activator – IL-2 activation. IL-2 activation reporter assay, cell-based qHTS; stimulated with anti-CD3/CD4/CD28 beads; in transgenic mouse T cells. activation, % (series mostly up to about 46 µM). 360,000 tested, 0.065% active. AID 652025; in the data active means activation above about 50%; inconclusive means mostly about 30% to 49%; further: 0% is about no effect
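EGFP and DsRed fluorescence is measured by plate cytometry in unstimulated transgenic mouse T cells exposed to compound for 60 minutes, then stimulated 18 hours at 37 degrees C with anti-CD3/anti-CD4 beads plus anti-CD28.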
BRCA1 expr up – increases BRCA1 expression; Potency, µM (series often up to 46.1 µM), for the others: top-dose activation, most hits filed as activators; MCF7-BRCA1-FFLuc reporter, luminescence, 48 h; response scale: scaled: vehicle 0%, 10 µM genistein 100%; 380,000 tested, 1.1% active; further: potency means the concentration at half of the fitted maximal effect; nearly all actives have a fitted effect of over 80% in size
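Compounds are tested at multiple concentrations on MCF7 BRCA1-luciferase reporter cells seeded at 2000 per well; after 48 h, a single luminescence end-point is taken and curves fitted to the normalized data.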
ELG1 DNA repair – ELG1-dependent DNA repair inhibition; HEK293T ELG1-luciferase reporter, luminescence, 16 h; DNA damage induced by 5-fluorouridine; Potency, µM (top dose mostly 46.1 µM), for the others: at the highest dose activity change, negative = inhibition, hits mostly inhibitors; 330,000 tested, 2.3% active; AID 504467; further: potency means the concentration at half of the fitted maximal effect; on the % scale 0 is the no-effect control and ±100 the full control effect; nearly all actives have a fitted effect of over 55% in size
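Reporter activity after DNA damage by 5-fluorouridine is monitored. Compound-treated cells incubate 16 hr at 37 °C, then ONE-Glo is added for 30 min before luminescence reading.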
Nrf2 activator – Nrf2 pathway activation. 410,000 tested, 0.31% active. Potency, µM (doses to about 46.1 µM), without a hit: top-dose activation, hits mostly activators. AREc32 ARE-luciferase reporter (MCF7-derived line), luminescence, 24 h; further: potency means the concentration at half of the fitted maximal effect; % of control where 0% means no effect; nearly all actives have a fitted effect of over 65% in size
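AREc32_Fluc, 1000 cells/well, OPTI-MEM + 5% FBS, o/n 37 deg C 5% CO2; 23 nL cpd by pin tool, 24 hr; Steady-Glo 30 min RT, luminescence.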
* hit, by the source's call; ? = inconclusive; / = no result shown; [ ] = remark or other dose. Unless noted, the call rests on the fitted dose curve; in most records, active means well fitted curve in the direction sought with a large enough effect; inconclusive means small, poorly fitted or top-dose-only effect, or another doubt; inactive means no such curve, though single readings can be large; an effect the other way counts as inactive or inconclusive.

SMILES	IL2 activator	BRCA1 expr up	ELG1 DNA repair	Nrf2 activator
Cc1ccc(NC(=O)Nc2cccnc2)cc1Cl	-2	13µM*	?	0%
COc1cc(-c2nnc3n(CCc4ccccc4)c(=O)c4ccccc4n23)cc(OC)c1OC	0	-38%	21µM*	2%
COc1ccc(-n2ncc3c2ncn2nc(Cc4ccccc4)nc32)cc1	/	/	/	4%
O=C(OCC(=O)N1CCCCC1)c1c[nH]c2ccccc12	0	6.3µM*	?	3%
O=C(Nc1nccs1)c1ccc(Cl)c(S(=O)(=O)N2CCOCC2)c1	0	8%	21µM*	4%
COc1cc(C2CC(=O)Nc3ccccc3S2)cc(OC)c1OC (centres undefined)	1	-26%	10µM*	-1%
COc1cccc(NC(=O)Nc2ccc3nc(C)c(C)nc3c2)c1	2	?	-18%	0%
CN(Cc1ccccc1)Cc1nc2c(c(=O)n(C)c(=O)n2C)n1Cc1ccc(F)cc1	-1	-29%	18µM*	0%
O=c1[nH]c2cc3c(cc2cc1CN(Cc1cccnc1)Cc1nnnn1Cc1ccco1)OCCO3	-1	-63%	23µM*	0%
COCCN1C(=O)/C(=C/c2ccc(Oc3ccc([N+](=O)[O-])cn3)c(OC)c2)SC1=Nc1ccccc1	-2	-17%	2.6µM*	0%
O=[N+]([O-])c1ccc2c(c1)ncn2-c1ccccc1	0	57%	?	0%
COc1cccc(OC)c1C(=O)Nc1ccc(S(=O)(=O)Nc2nccc(C)n2)cc1	/	/	/	0%
Cc1ccc(CSc2nnc(-c3ccccn3)n2C)cc1	-1	?	?	0%
COC(=O)c1c(NC(=O)CN2C(=O)c3ccccc3C2=O)sc(Cc2ccc3c(c2)OCO3)c1C	-2	-1%	10%	0%
O=C(NCc1ccc(F)cc1)c1cc(-c2ccc(Cl)cc2)n[nH]1	/	/	/	0%
O=C(NCc1cccnc1)c1cc(Sc2ccc(F)cc2F)nc2ccccc12	0	-31%	21µM*	6%
Cc1ccc(N2CCN(C(=O)C3CCCN(c4ncnc5c4nc4n5CCCCC4)C3)CC2)c(C)c1 (centres undefined)	-1	5%	1%	0%
N#Cc1cc(C#N)c(N2CCN(c3cccc(Cl)n3)CC2)nc1N	2	8.9µM*	1%	6%
O=C(Nc1ccc2c(c1)OCCO2)C(CCc1ccccc1)N1CCC(Cc2ccccc2)CC1 (centres undefined)	0	15%	/	7%
CC1(C)Cc2c(c(N3CCOCC3)nc3sc4c(NCCN)ncnc4c23)CO1	-3	-6%	/	-1%
CN1CCS/C1=C\C=C1/SC(=S)N(CC(=O)O)C1=O	65*	-7%	3%	0%
C=CCCC(=O)Nc1nc(C)c(-c2csc(Nc3cccc(OC)c3)n2)s1	0	-37%	15µM*	1%
Cc1cccc2c1-c1sc(C(=O)NCCCN3CCN(c4ccccc4F)CC3)cc1CO2	/	/	/	3%
O=c1c(-c2cc3ccccc3o2)[n+]([O-])c2ccccc2n1OCc1ccccn1	-3	20%	?	11%
COC(=O)c1ccc(Cl)c(NC(=O)NC23CC4CC(CC(C4)C2)C3)c1	7	-79%	21µM*	0%
SMILES	IL2 activator	BRCA1 expr up	ELG1 DNA repair	Nrf2 activator
O=C(CCC(=O)c1ccc[nH]1)c1ccc(Cl)cc1	-1	7.1µM*	?	-1%
Cc1sc2nc(C3CC3)nc(N3CCN(C(=O)c4ccc(Cl)cc4)CC3)c2c1C	-3	-50%	23µM*	4%
COc1ccccc1-c1nnc(NC(=O)CSc2nncn2C)s1	-3	10µM*	?	2%
CN(C(=O)c1ccc(-c2ccccc2)cc1)C1CCCCC1	-3	2.8µM*	/	0%
COc1ccc(-n2cnc3cc(C(=O)NCCC4=CCCCC4)ccc32)cc1	/	/	/	-2%
COc1ccc(OC)c(CCNC(=O)c2ccc3c(=O)[nH]c4c(C(=O)NC(C)C)sc(=S)n4c3c2)c1	0	3%	10µM*	0%
Cc1ccc(NC(=O)Nc2ccc3c(c2)CCC3)cc1C	-1	33%	?	0%
Oc1ccc(Cl)cc1/C=C/c1ccc2cccc(O)c2n1	0	-45%	-3%	?
O=C(/C=C/c1ccc(OC(F)F)cc1)Nc1cccc(S(=O)(=O)N2CCOCC2)c1	-2	1%	23µM*	-2%
Cc1ccc(NC(=O)C2CCN(S(=O)(=O)c3c(C)noc3/C=C/c3ccco3)CC2)nc1	1	-66%	15µM*	19%
CC1(c2nnc(-c3cccc(Cl)c3)o2)CC(c2ccc(F)cc2)=NO1 (centres undefined)	0	11µM*	/	8%
Cc1ccc2c(c1)C(c1ccc(F)cc1)N(C(=O)COc1ccc(Cl)cc1Cl)CC(=O)N2 (centres undefined)	/	/	/	3%
Cc1ccc(NC(=O)C2CCCN(c3nnc(C)c4c(C)n(-c5ccccc5)nc34)C2)c(Cl)c1 (centres undefined)	/	/	/	1%
CCCC[n+]1ccn(-c2nc3ccccc3nc2[N-]S(=O)(=O)c2ccccc2)c1	-1	0%	12%	-1%
Cc1ccc(NC(=O)c2cc(S(=O)(=O)N3CCOCC3)c(Cl)cc2Cl)cc1	/	/	/	4%
Cc1ccc(C(=O)Nc2ccc3nc(SCC(=O)N4CCCc5ccccc54)sc3c2)cc1	/	/	/	1%
CCOC(=O)c1c(C)oc2c1c(C=NCc1ccccn1)c(O)c1ccccc12	2	-79%	18µM*	1%
O=C(N/N=C/c1cn(Cc2ccccc2)c2ccccc12)c1ccncc1	0	-3%	18µM*	7%
Cc1ccc2[nH]c3c(N4CCCCCC4)ncnc3c2c1	/	/	10µM*	/
CCOc1ccc(OCc2ccc(C(=O)NCc3cccnc3)o2)cc1	0	11µM*	19%	2%
Cc1cc(NC(=O)c2cccc(Br)c2)n[nH]1	1	11µM*	?	3%
O=C(CCc1nnc(CCCc2ccccc2)o1)NCCCC1CCCC1	0	13µM*	?	4%
COC(=O)c1c(NC(=O)/C=C/C(=O)O)sc(Cc2ccccc2)c1C	1	-81%	-9%	22µM*
O=C1C=CCC(/C=C/c2ccccc2)O1 (centres undefined)	-1	-75%	18µM*	6%
O=C(Nc1ccc(Cl)cc1Cl)C1=Cc2ccccc2OC1	0	10µM*	?	19%
Cc1ccccc1Cn1c(CN2CCC(C(=O)NCCN(C)C)CC2)cc2ccccc21	/	/	/	12%
COc1ccccc1CN(C)CC(=O)Nc1cccc2ccccc12	-4	-29%	-8%	3%
